As usually defined, the inhibition is the drop in the measured response relative to a control, in per cent.

Structures are written as SMILES. A number with no mark means an inactive call. For part of these data: Results with a measured potency or affinity are listed apart. Activity calls are given as the source filed them. Unless noted, how the calls were made is not given here.

Experiment [1] can be described thus: antimalarial activity against Dd2 strain (AID 2302;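 active means growth inhibition above 50% at the single 2 µM test dose, taken to imply half-maximal potency below 2 µM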;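 further: 0% = DMSO untreated growth and 100% = chloroquine plus artemisinin killed control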). Conditions: P. falciparum Dd2 in RBCs, LDH growth readout, 72 h; at 2 µM; hits give high values.
Experiment [2] is described as follows: HepG2 cytotoxicity, primary screen, cytotoxicity control for P. falciparum antimalarial project, cell-based, ATP luminescence (AID 2303;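 active means inhibition above 50%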;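 further: 0% = DMSO wells and 100% = digitonin-killed cells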). The settings on record: HepG2 viability, 24-48 h, at 10 µM, hits give high values.
The target in experiment [3] is L-lactate dehydrogenase (Plasmodium falciparum (isolate CDC / Honduras)) (UniProt Q27743). In words: PfLDH activity inhibition – cell lysate, 3D7 strain, counter-screen for P. falciparum growth inhibition project (AID 2304).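 Further: 0% = vehicle and 100% = reference inhibitor.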 Conditions: P. falciparum 3D7 crude extract, LDH APAD/NBT absorbance; at 2 µM; hits give high values. (A counterscreen serves to expose hits that act by an unwanted route or on another target.)
Sequence of L-lactate dehydrogenase (Plasmodium falciparum (isolate CDC / Honduras)) (Q27743 whole entry, looked up): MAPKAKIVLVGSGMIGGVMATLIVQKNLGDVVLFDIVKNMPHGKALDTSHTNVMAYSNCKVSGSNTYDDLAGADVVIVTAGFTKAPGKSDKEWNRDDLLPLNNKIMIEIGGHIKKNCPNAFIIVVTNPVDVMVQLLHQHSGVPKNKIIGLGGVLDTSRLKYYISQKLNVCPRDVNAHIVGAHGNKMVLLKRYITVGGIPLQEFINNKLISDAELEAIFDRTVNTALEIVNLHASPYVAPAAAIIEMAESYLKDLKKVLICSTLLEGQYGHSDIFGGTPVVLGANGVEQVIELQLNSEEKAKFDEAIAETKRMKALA

Experiment [4] can be described thus: inhibition of 3D7 malaria parasite growth – strain 3D7 (AID 2306).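 Further: 0% = DMSO wells and 100% = chloroquine plus artemisinin control wells.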 Conditions: P. falciparum 3D7 erythrocytic growth, LDH absorbance, 72 h; at 2 µM; hits give high values.
Experiment [5] deals with Calcium-dependent protein kinase 1 (Plasmodium falciparum (isolate 3D7)) (UniProt P62344). In words: PfCDPK1 kinase inhibitors, biochemical, TCAMS library (AID 1159585; cut-off not given, nearly all actives have IC50 up to about 0.98 µM;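 further: inhibitors leave more ATP so luminescence rises with inhibition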). The settings on record: recombinant PfCDPK1, Kinase-Glo ATP depletion luminescence. A general note: In Kinase-Glo more light means more ATP remaining.
Sequence of Calcium-dependent protein kinase 1 (Plasmodium falciparum (isolate 3D7)) (P62344 whole entry, looked up): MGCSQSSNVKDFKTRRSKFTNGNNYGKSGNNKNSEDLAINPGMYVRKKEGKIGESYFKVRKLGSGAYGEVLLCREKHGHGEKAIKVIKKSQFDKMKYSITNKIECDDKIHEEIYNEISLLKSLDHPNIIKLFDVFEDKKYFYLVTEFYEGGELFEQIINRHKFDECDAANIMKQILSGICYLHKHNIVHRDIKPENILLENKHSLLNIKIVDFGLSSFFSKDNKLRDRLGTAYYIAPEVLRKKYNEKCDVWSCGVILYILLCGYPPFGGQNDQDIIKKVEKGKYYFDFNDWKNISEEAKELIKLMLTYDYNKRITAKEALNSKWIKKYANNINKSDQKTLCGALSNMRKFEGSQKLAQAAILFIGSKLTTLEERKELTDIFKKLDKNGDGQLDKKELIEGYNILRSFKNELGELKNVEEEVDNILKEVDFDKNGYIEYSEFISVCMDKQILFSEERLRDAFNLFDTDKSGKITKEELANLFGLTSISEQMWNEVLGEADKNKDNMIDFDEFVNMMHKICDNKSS
Experiment [6] has as its target Plasmodium falciparum protein kinase 6 (PK6, PF3D7_1337100) (UniProt Q8IDW1). Put plainly: PfPK6 kinase inhibitors, biochemical, TCAMS library (AID 1159586). The settings on record: recombinant PfPK6, Kinase-Glo ATP depletion luminescence.
Experiment [7] has as its target Protein kinase 7 (PK7), Plasmodium falciparum 3D7 (PF3D7_0213400) (UniProt Q7YTF7). In words: inhibition of Plasmodium PK7 catalytic activity – biochemical, TCAMS antimalarial set, Kinase-Glo luminescence (AID 1159587). The settings on record: recombinant PfPK7, Kinase-Glo ATP depletion luminescence.
In experiment [8] the target is Calcium-dependent protein kinase 4 (Plasmodium falciparum (isolate 3D7)) (UniProt Q8IBS5). In words: PfCDPK4 kinase inhibitors, biochemical, TCAMS library (AID 1159588; cut-off not given, nearly all actives have IC50 up to about 0.91 µM). The settings on record: recombinant PfCDPK4, Kinase-Glo ATP depletion luminescence.
Sequence of Calcium-dependent protein kinase 4 (Plasmodium falciparum (isolate 3D7)) (Q8IBS5 whole entry, looked up): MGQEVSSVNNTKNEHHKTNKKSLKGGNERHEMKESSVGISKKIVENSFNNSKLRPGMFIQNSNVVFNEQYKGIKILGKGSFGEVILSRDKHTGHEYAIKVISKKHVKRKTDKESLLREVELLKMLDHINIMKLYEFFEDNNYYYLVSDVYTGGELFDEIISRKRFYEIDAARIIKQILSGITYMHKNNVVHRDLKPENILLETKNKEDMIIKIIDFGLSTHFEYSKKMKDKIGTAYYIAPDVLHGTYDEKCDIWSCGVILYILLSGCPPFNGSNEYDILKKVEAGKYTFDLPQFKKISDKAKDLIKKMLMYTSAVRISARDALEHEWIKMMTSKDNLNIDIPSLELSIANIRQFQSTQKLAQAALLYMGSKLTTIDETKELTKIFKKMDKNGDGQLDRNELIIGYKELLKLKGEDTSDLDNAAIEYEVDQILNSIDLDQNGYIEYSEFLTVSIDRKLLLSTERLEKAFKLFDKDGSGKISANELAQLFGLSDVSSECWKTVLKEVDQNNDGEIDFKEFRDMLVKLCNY

Sequence of Plasmodium falciparum protein kinase 6 (PK6, PF3D7_1337100) (Q8IDW1 1-305): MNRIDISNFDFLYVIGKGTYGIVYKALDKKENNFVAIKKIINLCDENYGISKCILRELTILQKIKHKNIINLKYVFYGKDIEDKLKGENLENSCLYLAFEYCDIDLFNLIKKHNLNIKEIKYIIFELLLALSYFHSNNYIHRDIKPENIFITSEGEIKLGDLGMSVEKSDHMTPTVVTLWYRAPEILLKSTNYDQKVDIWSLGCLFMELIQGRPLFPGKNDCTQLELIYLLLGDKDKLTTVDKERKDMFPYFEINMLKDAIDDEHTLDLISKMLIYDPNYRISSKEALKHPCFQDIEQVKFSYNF
Sequence of Protein kinase 7 (PK7), Plasmodium falciparum 3D7 (PF3D7_0213400) (Q7YTF7 1-343): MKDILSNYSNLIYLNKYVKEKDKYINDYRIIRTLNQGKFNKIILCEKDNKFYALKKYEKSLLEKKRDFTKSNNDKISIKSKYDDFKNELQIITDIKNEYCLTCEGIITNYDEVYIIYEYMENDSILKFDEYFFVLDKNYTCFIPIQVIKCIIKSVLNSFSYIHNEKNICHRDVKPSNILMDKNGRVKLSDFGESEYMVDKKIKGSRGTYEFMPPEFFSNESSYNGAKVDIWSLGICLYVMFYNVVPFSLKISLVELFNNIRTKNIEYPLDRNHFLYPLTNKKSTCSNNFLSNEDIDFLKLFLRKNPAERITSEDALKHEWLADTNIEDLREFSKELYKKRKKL

In the case of `Fc1ccc2c(NN=Cc3ccccc3)ccnc2c1`, the growth inhibition in experiment [1] was 99% (active); in experiment [4], 100% (active). Moreover, the inhibition in experiment [2] was 1%; in experiment [3], 2%. Also, the outcome in experiment [5], in experiment [6], in experiment [7] and in experiment [8] was inactive.
For `CN1CCCC(CN2CCN(Cc3cccc(-c4ccc(-c5nc6ccccc6[nH]5)s4)c3)CC2)C1` (centres undefined), the growth inhibition in experiment [1] and in experiment [4] was 99% (active) in each case. Moreover, the values for the inhibition in experiment [2] and in experiment [3] were 52% (active) and -6%, respectively. For the same compound, the outcome in experiment [5], in experiment [6], in experiment [7] and in experiment [8] was inactive.
As to `O=S(=O)(ON=C1CCc2ccccc21)c1ccc(Cl)cc1`, the growth inhibition is 79% (active) in experiment [1] and 100% (active) in experiment [4]. Moreover, the figures for the inhibition in experiment [2] and in experiment [3] were -2% and 3%, respectively. For the same compound, the result in experiment [5], in experiment [6], in experiment [7] and in experiment [8] was inactive.
As for `COc1ccc2nc(Nc3nc4ccncc4[nH]3)sc2c1`, the figures for the growth inhibition in experiment [1] and in experiment [4] were 26% and 88% (active), respectively. Besides, the inhibition was 8% in experiment [2] and 0% in experiment [3]. The result in experiment [5], in experiment [6], in experiment [7] and in experiment [8] was inactive.
As to `COc1cc(F)c2nccc([C@@H](O)CN3CCC(NCc4nc5c(F)cccc5[nH]4)CC3)c2c1`, the figures for the growth inhibition in experiment [1] and in experiment [4] were 5% and 99% (active), respectively. The values for the inhibition in experiment [2] and in experiment [3] were 11% and -4%, respectively. Moreover, the outcome in experiment [5], in experiment [6], in experiment [7] and in experiment [8] was inactive.
As for `COc1ccc2nccc(N3CCC(NCCNS(=O)(=O)c4ccc5c(c4)NC(=O)CS5)C3)c2n1` (centres undefined), the growth inhibition is 18% in experiment [1] and 97% (active) in experiment [4]. The inhibition in experiment [2] is 12%; in experiment [3], 2%. In addition, the outcome in experiment [5], in experiment [6], in experiment [7] and in experiment [8] was inactive.
As to `CN1CCN(CC(=O)Nc2ccc(-c3csc(-c4nc5ccccc5[nH]4)c3)cc2)CC1`, the growth inhibition in experiment [1] was 46%; in experiment [4], 99% (active). The inhibition is 6% in experiment [2] and -4% in experiment [3]. Also, the result in experiment [5], in experiment [6], in experiment [7] and in experiment [8] was inactive.
As for `CCCCN1CC[C@@H](CCC(O)c2ccnc3ccc(OCCC(C)C)cc23)[C@@H](CC)C1` (some centres undefined), the growth inhibition is 90% (active) in experiment [1] and 94% (active) in experiment [4]. In addition, the figures for the inhibition in experiment [2] and in experiment [3] were 22% and 2%, respectively. For the same compound, the outcome in experiment [5], in experiment [6], in experiment [7] and in experiment [8] was inactive.
As for `Cc1cccc(Cl)c1Nc1nnc(-c2cccc(C(=O)NC[C@@H]3CC[C@H]4C[C@@H]3C4(C)C)c2)o1`, the results for the growth inhibition in experiment [1] and in experiment [4] were 69% (active) and 85% (active), respectively. Besides, the inhibition in experiment [2] is 2%; in experiment [3], -3%. Moreover, the result in experiment [5], in experiment [6], in experiment [7] and in experiment [8] was inactive.
As for `Cc1cccc2[nH]c(-c3ccc(-c4cccc(CNCCNC(=O)c5ccnn5C)c4)s3)nc12`, the results for the growth inhibition in experiment [1] and in experiment [4] were 87% (active) and 102% (active), respectively. Also, the inhibition in experiment [2] is 17%; in experiment [3], -4%. In addition, the outcome in experiment [5], in experiment [6], in experiment [7] and in experiment [8] was inactive.
As to `O=C(/C=C/c1ccc(Cl)cc1Cl)N1CCC(CCN2CCC(c3c[nH]c4ccccc34)CC2)CC1`, the growth inhibition in experiment [1] is 37%; in experiment [4], 98% (active). Moreover, the inhibition in experiment [2] is 94% (active); in experiment [3], -6%. Moreover, the outcome in experiment [5], in experiment [6], in experiment [7] and in experiment [8] was inactive.
Regarding `CC(=O)c1ccc(-c2ccc(C(=O)NCCCCN3CCC(c4ccc5c(c4OCC(N)=O)CCCC5)CC3)cc2)s1`, the growth inhibition in experiment [1] is 4%; in experiment [4] it was 90% (active). Moreover, the inhibition in experiment [2] was 26%; in experiment [3] it was -4%. Also, the outcome in experiment [5], in experiment [6], in experiment [7] and in experiment [8] was inactive.
`CCOc1c(CNCCCNc2cc(=O)c3ccccc3[nH]2)cc(I)cc1C(C)(C)C`: the growth inhibition in experiment [1] is 89% (active); in experiment [4], 102% (active). Moreover, the inhibition was 17% in experiment [2] and -4% in experiment [3]. Further, the result in experiment [5], in experiment [6], in experiment [7] and in experiment [8] was inactive.
With `CCc1c(C)nc(-n2nc(C)cc2NC(=O)c2cccc3ccccc23)[nH]c1=O`, the results for the growth inhibition in experiment [1] and in experiment [4] were 89% (active) and 98% (active), respectively. Also, the inhibition in experiment [2] is 39%; in experiment [3], 1%. Besides, the result in experiment [5], in experiment [6], in experiment [7] and in experiment [8] was inactive.
As for `CN(C(=O)Cc1ccc(Cl)c(Cl)c1)C1CCN(CCCCCNC(=O)/C=C/c2ccc(Cl)c(Cl)c2)CC1`, the growth inhibition in experiment [1] is 13%; in experiment [4], 84% (active). Further, the results for the inhibition in experiment [2] and in experiment [3] were 87% (active) and -4%, respectively. Moreover, the result in experiment [5], in experiment [6], in experiment [7] and in experiment [8] was inactive.
Turning to `COc1cccc2cc(C(=O)N[C@@H](CC(C)C)C(=O)N[C@H](/C=N/NC(=O)OC(C)(C)C)CC(=O)OC(C)(C)C)oc12`, the growth inhibition was 57% (active) in experiment [1] and 85% (active) in experiment [4]. Also, the inhibition was 4% in experiment [2] and 0% in experiment [3]. For the same compound, the result in experiment [5], in experiment [6], in experiment [7] and in experiment [8] was inactive.
As to `CCN(C(=O)c1ccc(NC(=O)c2cccs2)cc1)c1nc2c(C)cccc2s1`, the growth inhibition in experiment [1] is 85% (active); in experiment [4], 89% (active). For the same compound, the inhibition in experiment [2] is 24%; in experiment [3], -3%. In addition, the outcome in experiment [5], in experiment [6], in experiment [7] and in experiment [8] was inactive.
`CC(C)N1CCN(C(CN2CCN(CCCOc3cccc(F)c3)CC2)c2ccc(F)cc2)CC1` (centres undefined): the growth inhibition in experiment [1] was 38%; in experiment [4], 92% (active). Moreover, the inhibition is 38% in experiment [2] and 0% in experiment [3]. Besides, the result in experiment [5], in experiment [6], in experiment [7] and in experiment [8] was inactive.

For the origin of these results see PubChem BioAssay.
